The source made the active and inactive calls. Unless noted, the rule behind the calls is not given here.
What was measured:
[1] = HepG2 liver cancer cell viability effects, profiling panel, resazurin fluorescence, 24 h, PK04 Diversity Set (AID 1172); details: higher = more signal
[2] = basal S. cerevisiae growth modulation, no modifier, primary screen, OD600, strain BY4716, 24 h, basal condition (AID 1173); details: OD600, 24 h, higher = more signal, called active from +8 up or from −8 down
[3] = MM1S myeloma cell viability, profiling panel, resazurin fluorescence, basal, 24 h, PK04 Diversity Set (AID 1174); details: higher = more signal, called active from +8 up or from −8 down;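 note: MM1S multiple myeloma cell line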
[4] = biological target: Dihydroorotate dehydrogenase (quinone), mitochondrial (Plasmodium falciparum (isolate 3D7)) (UniProt Q08210); experiment: PfDHODH enzyme inhibitors, primary screen, biochemical, C-terminal His tag, absorbance 600 nm (AID 1175); details: DCIP absorbance 600 nm, higher = more signal, called active from +8 up or from −8 down;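 note: recombinant parasite enzyme with a five histidine tag at its C terminus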
Sequence of Dihydroorotate dehydrogenase (quinone), mitochondrial (Plasmodium falciparum (isolate 3D7)) (Q08210 whole entry, looked up): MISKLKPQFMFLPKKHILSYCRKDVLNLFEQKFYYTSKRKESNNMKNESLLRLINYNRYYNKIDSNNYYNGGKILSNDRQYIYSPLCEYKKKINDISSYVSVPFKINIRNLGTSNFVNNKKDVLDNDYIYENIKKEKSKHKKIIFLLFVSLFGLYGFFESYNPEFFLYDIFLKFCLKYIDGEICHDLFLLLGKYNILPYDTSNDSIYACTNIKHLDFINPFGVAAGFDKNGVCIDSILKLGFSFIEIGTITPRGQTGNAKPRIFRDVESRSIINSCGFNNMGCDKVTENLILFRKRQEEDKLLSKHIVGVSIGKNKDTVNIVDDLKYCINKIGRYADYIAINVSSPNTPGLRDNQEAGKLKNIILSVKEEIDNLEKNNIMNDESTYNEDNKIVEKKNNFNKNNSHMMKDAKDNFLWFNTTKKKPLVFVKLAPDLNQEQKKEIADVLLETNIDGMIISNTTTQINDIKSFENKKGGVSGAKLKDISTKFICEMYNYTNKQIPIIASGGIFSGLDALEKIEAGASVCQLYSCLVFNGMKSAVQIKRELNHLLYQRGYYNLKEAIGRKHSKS

[5] = P. aeruginosa biofilm formation inhibitors, primary screen, strain PAO1, LB-PBS medium, absorbance 600 nm (AID 1176); details: P. aeruginosa PAO1 growth/biofilm, A600, 12 h; higher = more signal
[6] = S. cerevisiae RM11-1a growth modifiers, primary screen, strain RM11-1a, OD600, basal, 24 h (AID 1177); details: OD600, 24 h, higher = more signal, called active from +8 up or from −8 down;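 note: cultures grown under basal conditions with no added stressor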
[7] = E. coli acrAB mutant growth effects, primary screen, E. coli filamentation inducers, strain DRC39, OD650, 24 h (AID 1178); details: higher = more signal, called active from +8 up or from −8 down;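 note: growth measured as culture turbidity by optical density at 650 nm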
[8] = E. coli acrAB mutant growth effects, primary screen, E. coli filamentation inducers, strain DRC39, OD650, 48 h (AID 1179);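 note: screen aims at cell division blockers that make cells filament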; details: E. coli DRC39 delta-acrAB growth, higher = more signal, called active from +8 up or from −8 down
[9] = RPMI8226 myeloma cell viability, profiling panel, resazurin fluorescence, basal, 24 h, PK04 Diversity Set (AID 1180); details: higher = more signal;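 note: RPMI8826 multiple myeloma cell line at 5000 cells per well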
[10] = biological target: E3 ubiquitin-protein ligase XIAP (Homo sapiens) (UniProt P98170); experiment: XIAP binders, primary screen, biophysical, small-molecule microarray, fluorescence 635 nm (AID 1181); details: small-molecule microarray binding, higher = more signal;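 note: score merges 667 nm emission and signal to noise over triplicate slides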
Sequence of E3 ubiquitin-protein ligase XIAP (Homo sapiens) (P98170 whole entry, looked up): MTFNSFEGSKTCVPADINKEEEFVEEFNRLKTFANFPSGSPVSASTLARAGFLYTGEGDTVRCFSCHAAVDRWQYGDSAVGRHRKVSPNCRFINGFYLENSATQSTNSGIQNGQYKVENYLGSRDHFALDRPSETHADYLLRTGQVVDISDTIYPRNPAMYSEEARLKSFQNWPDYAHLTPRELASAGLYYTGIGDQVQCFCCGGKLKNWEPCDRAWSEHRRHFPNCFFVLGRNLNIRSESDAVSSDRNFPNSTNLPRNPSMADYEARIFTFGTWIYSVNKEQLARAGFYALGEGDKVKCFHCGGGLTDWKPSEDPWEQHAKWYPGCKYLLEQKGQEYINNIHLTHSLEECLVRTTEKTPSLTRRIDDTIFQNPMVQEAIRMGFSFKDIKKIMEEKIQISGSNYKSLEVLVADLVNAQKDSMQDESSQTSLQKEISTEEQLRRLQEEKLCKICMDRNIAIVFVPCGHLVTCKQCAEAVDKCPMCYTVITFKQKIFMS

[11] = system: XIP peptide (Xip251-270) binding; experiment: small-molecule binders of XIP peptide, primary screen, biochemical, small-molecule microarray, fluorescence 635/667 nm, 0.1 µg/mL protein (AID 1182); details: fluorescent protein binding, 635 nm, higher = more signal, called active from +8 up or from −8 down
[12] = system: XIP peptide (Xip251-270); experiment: small-molecule binders of XIP peptide, primary screen, biochemical, small-molecule microarray, fluorescence 635/667 nm, 0.5 µg/mL protein (AID 1183); details: small-molecule microarray binding, fluorescence 635 nm; higher = more signal
[13] = Plasmodium falciparum growth inhibition, primary screen, strain 3D7, DAPI fluorescence, 100 nL (AID 1184);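 note: parasites grown inside human red blood cells in medium with human serum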; details: P. falciparum 3D7 growth, 3 d, higher = more signal
[14] = biological target: Homeobox protein Hox-A13 (Mus musculus) (UniProt Q62424); experiment: inhibitors of HoxA13-DNA binding, primary screen, biochemical, fluorescence polarization, labeled oligonucleotide (AID 1185); details: 15 min, higher = more signal, called active from +8 up or from −8 down
Sequence of Homeobox protein Hox-A13 (Mus musculus) (Q62424 whole entry, looked up): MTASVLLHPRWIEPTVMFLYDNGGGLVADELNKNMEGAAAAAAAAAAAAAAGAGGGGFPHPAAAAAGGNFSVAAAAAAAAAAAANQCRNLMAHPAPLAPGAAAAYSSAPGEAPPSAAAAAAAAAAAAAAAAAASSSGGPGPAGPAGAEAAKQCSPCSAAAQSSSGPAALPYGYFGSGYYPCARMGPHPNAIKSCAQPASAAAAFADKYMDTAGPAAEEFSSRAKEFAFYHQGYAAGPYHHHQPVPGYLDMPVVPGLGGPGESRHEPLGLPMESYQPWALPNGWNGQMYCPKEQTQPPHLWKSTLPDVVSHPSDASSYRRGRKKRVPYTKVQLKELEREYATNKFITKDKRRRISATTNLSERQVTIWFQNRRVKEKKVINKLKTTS

[15] = inhibitors of hydroxyurea-induced Chk1 phosphorylation, primary screen, imaging, HeLa, phospho-Chk1 antibody, percent positive cells (AID 1186); details: hydroxyurea-induced phospho-Chk1 immunofluorescence imaging, higher = more signal
[16] = inhibitors of hydroxyurea-induced Chk1 phosphorylation, primary screen, imaging, HeLa, phospho-Chk1 nuclear intensity (AID 1187); details: hydroxyurea-induced phospho-Chk1 immunofluorescence imaging, higher = more signal

| Compound | z-score [1] | z-score [2] | z-score [3] | composite z-score [4] | z-score [5] | z-score [6] | z-score [7] | z-score [8] | z-score [9] | composite z-score [10] | composite z-score [11] | composite z-score [12] | z-score [13] | z-score [14] | z-score [15] | z-score [16] |
| --- | --- | --- | --- | --- | --- | --- | --- | --- | --- | --- | --- | --- | --- | --- | --- | --- |
| CO[C@H]1O[C@H](CO)[C@@H](OC(=O)Nc2ccc3c(c2)OCO3)[C@H](OC(=O)Nc2ccc3c(c2)OCO3)[C@@H]1OC(=O)Nc1ccc2c(c1)OCO2 | -0.907 | 1.44 (inactive) | -0.309 (inactive) | -0.732 (inactive) | 1.05 (inactive) | 1.81 (inactive) | 1.01 (inactive) | -0.147 (inactive) | -0.472 | 0.374 | 1.12 (inactive) | 0.904 | -2.31 | -4.7 (inactive) | -0.187 (inactive) | -0.119 (inactive) |
| C=C[C@@H](OC)[C@H](OC(=O)Nc1ccc(OC)cc1)c1ccc(O)c(F)c1 | -0.902 | -6.91 (inactive) | -0.967 (inactive) | -1.1 (inactive) | 0.741 (inactive) | -0.175 (inactive) | 0.146 (inactive) | -0.355 (inactive) | -0.877 | 0.252 | 0.65 (inactive) | 0.741 | -0.825 | -2.8 (inactive) | -0.528 (inactive) | -1.17 (inactive) |
| O=C1[C@H]2C=C(I)[C@H](C[C@@H]2OCCOCCO)[C@@]12CO2 | 0.0263 | -0.28 (inactive) | -0.448 (inactive) | 0.0832 (inactive) | 0.224 (inactive) | -0.145 (inactive) | -0.331 (inactive) | -0.175 (inactive) | -0.244 | -0.304 | 0.0014 (inactive) | -0.0714 | 0.79 | 0.122 (inactive) | 0.363 (inactive) | 0.401 (inactive) |
| CO[C@H]1O[C@H](CO)[C@@H](OC(=O)Nc2ccc(Br)cc2)[C@@H]2OC(=O)[C@@H](Cc3ccccc3)C/C=C/C[C@H](Cc3ccccc3)C(=O)O[C@@H]12 | -1.2 | -0.0671 (inactive) | -3.25 (inactive) | -1.25 (inactive) | 0.193 (inactive) | 1.59 (inactive) | 0.547 (inactive) | 0.347 (inactive) | -4.07 | 0.289 | 0.491 (inactive) | 0.693 | -0.683 | -1.27 (inactive) | -0.324 (inactive) | 0.406 (inactive) |
| COCCOC(=O)N1C(=O)[C@@]2(c3cc(C#CCC(C(=O)OC)C(=O)OC)ccc31)[C@H](c1ccc(OCCO)cc1)N1[C@H](c3ccccc3)[C@H](c3ccccc3)OC(=O)[C@H]1[C@@H]2C(=O)N1CCc2cc(OC)c(OC)cc2C1 | 0.125 | 2.56 (inactive) | 0.26 (inactive) | -0.523 (inactive) | 2.25 (inactive) | 3.32 (inactive) | 0.301 (inactive) | 0.294 (inactive) | 0.504 | 0.112 | 1.24 (inactive) | 0.727 | -2 | 2.86 (inactive) | -0.0277 (inactive) | 0.246 (inactive) |
| CC1CC/C=C\[C@H]2OC34C=CCN(Cc5ccccc5)C(=O)[C@H]3N(C(CO)C(C)C)C(=O)[C@@H]4C2C(=O)O1 (some centres not stated) | 0.145 | 0.325 (inactive) | 0.325 (inactive) | -0.841 (inactive) | 0.205 (inactive) | 0.558 (inactive) | 0.426 (inactive) | 0.523 (inactive) | 0.775 | -0.211 | 0.0855 (inactive) | -0.555 | 0.597 | -5.14 (inactive) | -0.0785 (inactive) | -0.204 (inactive) |
| COc1ccc(C(=O)Nc2ccc(CN3C(=O)[C@]4(O[C@H](CC(=O)N5Cc6ccccc6C[C@H]5CO)[C@@H]([Si](C)(C)c5ccc(OC)cc5)[C@@H]4C)c4ccccc43)cc2)cc1 | -1.61 | 0.496 (inactive) | -1.13 (inactive) | -2.72 (inactive) | 0.0002 (inactive) | 2.48 (inactive) | -1.14 (inactive) | -1.09 (inactive) | -0.839 | -0.239 | 1.22 (inactive) | 0.775 | -2.31 | 0.247 (inactive) | 0.714 (inactive) | 0.329 (inactive) |
| CC(C)N1C(=O)c2ccccc2[C@@H](C(=O)NCCN2CCOCC2)[C@@H]1c1ccc(CO)cc1 | -0.229 | 0.525 (inactive) | -0.401 (inactive) | 0.184 (inactive) | 0.429 (inactive) | 0.985 (inactive) | 0.0059 (inactive) | -0.434 (inactive) | -0.0956 | -0.465 | 0.122 (inactive) | 0.0961 | -0.22 | -4.17 (inactive) | -0.0809 (inactive) | -0.264 (inactive) |
| CCCCC(CC)C(O)C1C=CC2C(=O)N(c3ccccc3)C(=O)C2N1Nc1ccccc1F (configuration not stated) | 0.518 | 0.814 (inactive) | 0.888 (inactive) | 0.301 (inactive) | 0.657 (inactive) | 0.732 (inactive) | 0.207 (inactive) | 0.644 (inactive) | 0.767 | 0.0727 | 0.634 (inactive) | 0.0509 | -0.579 | -2.25 (inactive) | 0.322 (inactive) | 0.195 (inactive) |
| COc1ccc(CCNC(=O)[C@@]2(Cc3ccccc3I)c3ccccc3C(=O)N(C3CCCCC3)[C@H]2c2ccc(CO)cc2)cc1 | -0.0428 | -0.447 (inactive) | -0.0298 (inactive) | -0.145 (inactive) | 0.462 (inactive) | -2.65 (inactive) | 0.314 (inactive) | 0.197 (inactive) | -0.0337 | 0.144 | 0.898 (inactive) | 0.372 | -2.22 | -2.56 (inactive) | -0.312 (inactive) | -0.543 (inactive) |
| [N-]=[N+]=Nc1ccccc1C[C@@]1(C(=O)N2CCOCC2)N=C(c2ccc(OCCCO)cc2)O[C@@H]1c1ccccc1 | -0.339 | -1.76 (inactive) | -0.967 (inactive) | -0.132 (inactive) | 0.413 (inactive) | -0.0584 (inactive) | 0.37 (inactive) | -0.0378 (inactive) | -0.0984 | -0.09 | 0.111 (inactive) | 0.765 | -2.32 | -5.84 (inactive) | -1.05 (inactive) | -1.34 (inactive) |
| COC(=O)C1(CC(C)C)C=C2C(=C(c3ccccc3)C(=O)C2C)CN1 (configuration not stated) | -1.21 | 0.397 (inactive) | -2.14 (inactive) | -1.58 (inactive) | 0.647 (inactive) | 0.168 (inactive) | -0.33 (inactive) | 0.208 (inactive) | -1.27 | -0.0133 | -0.213 (inactive) | 0.758 | -0.104 | -7.47 (inactive) | -0.563 (inactive) | -1.13 (inactive) |
| C[N+](C)(C)CCCCCCNC(=O)[C@@H]1C[C@@H]2C(=O)N3CCC[C@H]3C(=O)N2[C@@H]1c1ccc(O)cc1 | 1.4 | -0.827 (inactive) | 1.02 (inactive) | -1.53 (inactive) | -0.984 (inactive) | -0.0176 (inactive) | 0.0464 (inactive) | -0.207 (inactive) | 0.441 | -0.169 | 0.45 (inactive) | 0.723 | 0.0301 | -1.82 (inactive) | -0.265 (inactive) | 0.127 (inactive) |
| CC(C)C[C@@H]1NC(=O)[C@@H]2C[C@H](C(=O)NCCCCCCN)[C@H](c3cccc(OCCO)c3)N2C1=O | -0.821 | -0.568 (inactive) | 0.542 (inactive) | 1.05 (inactive) | 0.379 (inactive) | 0.473 (inactive) | -0.0795 (inactive) | -0.74 (inactive) | -0.0399 | 0.0264 | 1.6 (inactive) | 0.891 | -0.969 | -3.79 (inactive) | -0.349 (inactive) | -0.207 (inactive) |
| C=C[C@H]1C(C(=O)OCC)=CC[C@@H](c2ccccc2)N1S(=O)(=O)c1ccc(C)cc1 | 0.149 | 1.32 (inactive) | -0.172 (inactive) | 0.319 (inactive) | 0.257 (inactive) | 1.39 (inactive) | -0.621 (inactive) | -0.183 (inactive) | -0.667 | 0.199 | 0.413 (inactive) | 0.635 | -1.89 | -2.34 (inactive) | -0.229 (inactive) | -0.732 (inactive) |
| O=C1OCCC=C[C@H]2OC34C=CCN(Cn5nnc6ccccc65)C(=O)[C@H]3N(CCCO)C(=O)[C@@H]4C12 (some centres not stated) | -0.614 | -0.63 (inactive) | 0.157 (inactive) | -0.535 (inactive) | -0.441 (inactive) | 0.227 (inactive) | -1.13 (inactive) | -0.951 (inactive) | -0.997 | -0.0351 | 2.05 (inactive) | -0.308 | -1.82 | -3.33 (inactive) | -0.628 (inactive) | -0.609 (inactive) |
| CCOC(=O)C[C@H]1[C@H](OC(=O)c2ccc(C(=O)c3ccccc3)cc2)[C@@H](NC(=O)CC(C)C)c2cc(OCCCO)ccc2N1C(=O)c1ccccc1 | -0.358 | 0.325 (inactive) | 0.0303 (inactive) | -0.235 (inactive) | 0.714 (inactive) | -0.0649 (inactive) | -0.794 (inactive) | -0.717 (inactive) | -0.281 | -0.0773 | 0.786 (inactive) | 0.671 | 1.38 | -3.51 (inactive) | 0.309 (inactive) | -0.0385 (inactive) |
